Screening data: PubChem, National Center for Advancing Translational Sciences (NCATS)
Hits are enriched below; roughly 19% of the tested compounds scored in any of these assays.
TDP1 cell noCPT – qHTS for Inhibitors of human tyrosyl-DNA phosphodiesterase 1 (TDP1): qHTS in cells in absence of CPT; 420,000 tested, 15% active; Potency, µM (doses to about 46.2 µM), usual class: inhibitors; DT40 Tdp1-/- hTDP1 cells, no CPT, ATP luminescence, 48 h; AID 686978, 2013; also: nearly all actives have a fitted effect of over 55% in size
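Compound effects on proliferation are scored in DT40 Tdp1-/-;hTDP1 cells in the absence of CPT. ATP levels (CellTiter-Glo luminescence) are recorded after a ≥48 hr, 37 °C incubation.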
ELG1 DNA repair – qHTS screen for small molecules that inhibit ELG1-dependent DNA repair in human embryonic kidney (HEK293T) cells expressing luciferase-tagged ELG1 | HEK293T ELG1-luciferase reporter, luminescence, 16 h; DNA damage induced by 5-fluorouridine | Potency, µM (titrated, usually from 46.1 µM), usual class: inhibitors | 330,000 tested, 2.3% active; also: nearly all actives have a fitted effect of over 55% in size
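Cells (2,000 per well) received 5-fluorouridine plus test compound or DMSO and were incubated 16 hr at 37 °C, 5% CO2. Luciferase activity was read by luminescence 30 min after ONE-Glo addition; signal suppression marked inhibition of damage-induced ELG1 function.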
IL1B secr inh – qHTS for Inhibitors of Inflammasome Signaling: IL-1-beta AlphaLISA Primary Screen; THP-1 LPS/ATP IL-1B secretion, AlphaLISA, 16 h; hits give low values; activity change, % at 57.5 µM; 360,000 tested, 4.7% active; AID 743279, 2014; in the data active = activity change below about -50%; inconclusive = mostly about -30% to -49%
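Secreted IL-1B measured by AlphaLISA bead assay after 16 h compound exposure of THP-1 cells; compounds (final up to 57.5 uM) added 1 h before LPS (250 ng/mL) and ATP (1.25 mM) stimulation; lower signal means less secretion.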
TDP1 inh – qHTS Assay for Inhibitors of Tyrosyl-DNA Phosphodiesterase (TDP1) | Tyrosyl-DNA phosphodiesterase 1 (Homo sapiens), Q9NUW8 | recombinant TDP1, AlphaScreen DNA substrate cleavage | Potency, µM (titrated, usually from 130 µM), usual class: inhibitors | 350,000 tested, 0.28% active; also: nearly all actives have a fitted effect of over 40% in size
Target sequence (Q9NUW8 whole entry, looked up): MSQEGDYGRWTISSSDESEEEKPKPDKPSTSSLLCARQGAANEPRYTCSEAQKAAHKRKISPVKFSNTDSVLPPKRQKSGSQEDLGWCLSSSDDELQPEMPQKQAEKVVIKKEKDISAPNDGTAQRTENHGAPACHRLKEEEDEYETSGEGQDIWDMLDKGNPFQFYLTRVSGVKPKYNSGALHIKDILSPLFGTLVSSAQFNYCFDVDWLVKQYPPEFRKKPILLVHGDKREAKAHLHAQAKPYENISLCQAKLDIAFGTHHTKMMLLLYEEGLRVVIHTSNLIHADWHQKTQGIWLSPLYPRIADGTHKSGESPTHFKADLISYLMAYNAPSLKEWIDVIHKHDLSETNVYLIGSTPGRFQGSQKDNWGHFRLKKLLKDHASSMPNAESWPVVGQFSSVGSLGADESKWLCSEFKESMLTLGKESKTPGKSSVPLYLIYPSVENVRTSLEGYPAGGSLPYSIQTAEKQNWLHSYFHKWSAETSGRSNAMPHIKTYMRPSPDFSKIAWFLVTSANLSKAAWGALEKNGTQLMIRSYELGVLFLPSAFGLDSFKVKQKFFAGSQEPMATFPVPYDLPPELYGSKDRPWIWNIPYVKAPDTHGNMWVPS
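Tdp1 1 nM final; 15 min RT w/ cpd; substrate 15 nM, 5 min; beads 10 ug/ml, 10 min; AlphaScreen read. Neg ctrl: no enzyme.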
DT40 TDP1 CPT – qHTS for Inhibitors of human tyrosyl-DNA phosphodiesterase 1 (TDP1): qHTS in cells in presence of CPT; chicken DT40 Tdp1-/-;hTDP1 cells + 20 nM CPT, ATP luminescence, 48 h; Potency, µM (doses to about 46.2 µM), most hits filed as inhibitors; 420,000 tested, 12% active; also: nearly all actives have a fitted effect of over 55% in size
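Chicken DT40 Tdp1-/- cells stably complemented with human TDP1 were seeded at 400 cells/well in medium containing 20 nM camptothecin, exposed to pin-transferred compounds, and grown at 37 °C for at least 48 hr. Viability was read as ATP luminescence.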
Giardia killer – Small Molecules that selectively kill Giardia lamblia: qHTS; Giardia lamblia trophozoite viability; activity change, % at 7.66 µM, hits read low; 340,000 tested, 0.15% active; in the data active = activity change below about -80%; inconclusive = between about -30% and that limit;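 also: parasites exposed to compound for two days anaerobically before the ATP read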
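Trophozoite viability was measured as ATP-dependent luminescence, read 15-30 min after reagent addition. Before that, parasites at 100 cells/well were exposed to compounds for 48 h, anaerobically, at 37 deg C.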
Of the large screens only hits and unclear results are named; the others gave an inactive call. Unless noted, calls follow the shape of the dose curve; as a rule, active = well fitted curve in the direction sought with a large enough effect; inconclusive = small, poorly fitted or top-dose-only effect, or another doubt; inactive = no such curve, though single readings can be large; an effect the other way counts as inactive or inconclusive.

CSCc1cc(N(C)c2ccccc2)nc(-c2ccccc2)n1	none (no result: TDP1 inh)
Cc1cc(C)c(N2C(=O)CC(Sc3ccccc3N)C2=O)c(C)c1 (centres undefined)	TDP1 cell noCPT 7.3µM, DT40 TDP1 CPT 16µM (no result: ELG1 DNA repair, TDP1 inh, Giardia killer)
Cc1ccc(NC(=O)C(C)N2CCCc3ccccc32)cc1S(=O)(=O)N1CCOCC1 (centres undefined)	TDP1 cell noCPT 6.5µM (no result: ELG1 DNA repair, TDP1 inh, Giardia killer)
OC(COc1ccc(OCC(O)CN2CCCCC2)cc1)CN1CCCCC1 (centres undefined)	TDP1 cell noCPT inconclusive, IL1B secr inh inconclusive (no result: TDP1 inh)
CCn1ncc(Br)c1C(=O)Nc1ccc(F)cc1F	TDP1 cell noCPT inconclusive
OC[C@@H]1CN(Cc2ccc(F)cc2)C[C@H](n2cnc3c(NC4CC4)ncnc32)O1	DT40 TDP1 CPT inconclusive (no result: ELG1 DNA repair, TDP1 inh, Giardia killer)
COc1ccccc1C(=O)NCC(=O)N/N=C/c1cc(Br)ccc1OC(=O)/C=C\c1ccco1	TDP1 cell noCPT inconclusive, DT40 TDP1 CPT inconclusive
COc1cccc(S(=O)(=O)N(C)C[C@H]2Oc3cc(Br)ccc3S(=O)(=O)N([C@@H](C)CO)C[C@H]2C)c1	TDP1 cell noCPT 15µM, DT40 TDP1 CPT 21µM (no result: ELG1 DNA repair, TDP1 inh, Giardia killer)
CC(=O)c1ccc(OCc2ccc(C(=O)c3ccccc3)cc2)cc1	TDP1 cell noCPT 8.2µM, IL1B secr inh -61, DT40 TDP1 CPT 10µM
CC(C)C[C@H]1CN([C@@H](Cc2ccc(O)cc2)CN2CCC[C@@H]2CN2C(=O)C(=O)NC[C@@H]2Cc2ccccc2)C(=O)C(=O)N1CC1CCCCCC1	TDP1 cell noCPT inconclusive, IL1B secr inh inconclusive, DT40 TDP1 CPT inconclusive (no result: ELG1 DNA repair, TDP1 inh)
COc1cc(NC(=O)CN(c2cc(C)cc(C)c2)S(=O)(=O)c2c(C)noc2C)cc(OC)c1	TDP1 cell noCPT inconclusive, DT40 TDP1 CPT 18µM
O=C(NCc1ccc(/C=N\NC(=O)C(=O)Nc2ccccc2Br)o1)C(=O)Nc1ccccc1	TDP1 cell noCPT inconclusive
Oc1c(C(c2ccc(Cl)cc2)N2CCCC2)cc(Cl)c2cccnc12 (centres undefined)	TDP1 cell noCPT 5.17µM, ELG1 DNA repair inconclusive, DT40 TDP1 CPT 4.11µM
Cc1cc(Br)cc2c(C(=O)Nc3c(C)n(C)n(-c4ccccc4)c3=O)cc(-c3cccs3)nc12	TDP1 cell noCPT 16.4µM, ELG1 DNA repair inconclusive, DT40 TDP1 CPT 23.1µM
CCCCS(=O)(=O)c1sc2nc3c(cc2c1N)CCCC3	TDP1 cell noCPT 23.1µM, ELG1 DNA repair inconclusive, DT40 TDP1 CPT 11.6µM
COc1cc2nc(CN3CCN(S(=O)(=O)c4c(F)cccc4F)CC3)[nH]c(=O)c2cc1OC	ELG1 DNA repair 5.8µM
O=C(COC(=O)c1ccccc1Cl)NCCC1=CCCCC1	TDP1 cell noCPT inconclusive, ELG1 DNA repair inconclusive
O=C(CSc1nc2ccccc2[nH]1)Nc1nc(-c2ccc(Br)cc2)cs1	TDP1 cell noCPT 16µM, ELG1 DNA repair inconclusive, DT40 TDP1 CPT 23µM
COc1ccc(C2C3C(=O)N(Cc4ccccc4)C(=O)C3ON2c2ccccc2)c(OC)c1OC (centres undefined)	TDP1 cell noCPT 21µM, ELG1 DNA repair inconclusive, DT40 TDP1 CPT inconclusive
Cc1nn(Cc2ccc(F)cc2)c(C)c1NC(=O)CCCn1nc([N+](=O)[O-])cc1C	none
CCN(CC)C(=O)CN1C(=O)C(=O)c2ccccc21	none
Cc1cc(C)nc(NC2=NC3CCCCC3N2)n1 (centres undefined)	TDP1 cell noCPT inconclusive, ELG1 DNA repair inconclusive, DT40 TDP1 CPT 21µM
COc1ccc(OC)c(NC(=O)CC2SC(=Nc3ccc(F)cc3)N(CCC3=CCCCC3)C2=O)c1 (centres undefined)	TDP1 cell noCPT inconclusive, ELG1 DNA repair inconclusive, DT40 TDP1 CPT inconclusive
Cc1cccc(N2CCN(C(=O)c3cc4ccc5cccnc5c4[nH]3)CC2)c1C	TDP1 cell noCPT inconclusive, DT40 TDP1 CPT 23µM (no result: ELG1 DNA repair, IL1B secr inh, Giardia killer)
Cn1c(CC(O)c2nc3ccccc3n2C)nc2ccccc21 (centres undefined)	none (no result: ELG1 DNA repair, TDP1 inh, Giardia killer)
CCN(CC)S(=O)(=O)c1ccc2c(c1)N(CC(=O)N1CCC(C(N)=O)CC1)C(=O)CO2	none
CC1CCN(S(=O)(=O)c2ccc(Cl)cc2Br)CC1	none
CCOc1ccc(-c2nc(SCC(=O)Nc3cc(F)ccc3F)n3[nH]c(=O)cc3n2)cc1	none (no result: ELG1 DNA repair, IL1B secr inh, TDP1 inh, Giardia killer)
COC(=O)c1cccc(NC(=O)c2ccc(OC)c(Cl)c2)c1	TDP1 cell noCPT inconclusive, ELG1 DNA repair inconclusive, IL1B secr inh -72
CN(C)c1cc(Nc2ccc(O)cc2)c([N+](=O)[O-])c2nonc12	none
c1ccc(C2CCC(N3CCN(c4ccccc4)CC3)CC2)cc1 (centres undefined)	TDP1 cell noCPT inconclusive, DT40 TDP1 CPT inconclusive (no result: TDP1 inh)
CCOC(=O)c1ccccc1NC(=O)Cn1c(=O)n(CCC(=O)NCc2ccccc2OC)c(=O)c2ccccc21	TDP1 cell noCPT 16µM, DT40 TDP1 CPT inconclusive (no result: ELG1 DNA repair, IL1B secr inh, Giardia killer)
CC1(C)CC(C(CCN(Cc2ccccc2)C(=O)c2ccco2)c2ccc(F)cc2)CCO1 (centres undefined)	TDP1 cell noCPT inconclusive, ELG1 DNA repair inconclusive, IL1B secr inh -52, DT40 TDP1 CPT inconclusive
O=C(C1CCCC1)N1CCN(S(=O)(=O)c2cccc(Cl)c2Cl)CC1	Giardia killer inconclusive (no result: TDP1 inh)
C#Cc1nc(Nc2cccc(Cl)c2)nc(NC2CCCC2)n1	none (no result: TDP1 cell noCPT, ELG1 DNA repair, IL1B secr inh, DT40 TDP1 CPT, Giardia killer)
CCOC(=O)Cc1csc(NC(=O)CCc2ccc(S(=O)(=O)N3CCOCC3)cc2)n1	TDP1 cell noCPT inconclusive, ELG1 DNA repair 12µM, DT40 TDP1 CPT inconclusive
CCCN(Cc1cc2cc(C)ccc2[nH]c1=O)C(=O)c1cccc(Cl)c1	TDP1 cell noCPT 23.1µM, DT40 TDP1 CPT inconclusive (no result: ELG1 DNA repair, IL1B secr inh, Giardia killer)
OC(CNCCc1ccc(C(F)(F)F)cc1)COc1ccc2ccccc2c1 (centres undefined)	IL1B secr inh -101, DT40 TDP1 CPT inconclusive
N#C/C(=C\c1ccc(Cl)cc1)c1nc(-c2cc3c(ccc4ccccc43)oc2=O)cs1	none (no result: ELG1 DNA repair, IL1B secr inh, Giardia killer)
COC(=O)[C@]1(C)N[C@H](c2ccc(SC3CCCCC3)cc2)[C@@H]2C(=O)N(C)C(=O)[C@@H]21	TDP1 cell noCPT 16µM, DT40 TDP1 CPT inconclusive
